The text below walks through data of PubChem BioAssay.

The nature of test [1]: antimalarial activity against Dd2 strain (AID 2302;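 active = growth inhibition above 50% at the single 2 µM test dose, taken to imply half-maximal potency below 2 µM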;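 note: 0% = DMSO untreated growth and 100% = chloroquine plus artemisinin killed control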). The following applies: P. falciparum Dd2 in RBCs, LDH growth readout, 72 h; at 2 µM; active compounds read high.
Test [2] in a line: HepG2 cytotoxicity, primary screen, cytotoxicity control for P. falciparum antimalarial project, cell-based, ATP luminescence (AID 2303;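 active = inhibition above 50%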;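 note: 0% = DMSO wells and 100% = digitonin-killed cells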). The following applies: HepG2 viability, 24-48 h, at 10 µM, active compounds read high.
The target in test [3] is L-lactate dehydrogenase (Plasmodium falciparum (isolate CDC / Honduras)) (UniProt Q27743). Put plainly: PfLDH activity inhibition – cell lysate, 3D7 strain, counter-screen for P. falciparum growth inhibition project (AID 2304).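 Note: 0% = vehicle and 100% = reference inhibitor.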 The following applies: P. falciparum 3D7 crude extract, LDH APAD/NBT absorbance; at 2 µM; active compounds read high. For orientation: Counterscreens check selectivity or assay interference.

Test [4] can be described thus: inhibition of 3D7 malaria parasite growth – strain 3D7 (AID 2306).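 Note: 0% = DMSO wells and 100% = chloroquine plus artemisinin control wells.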 The following applies: P. falciparum 3D7 erythrocytic growth, LDH absorbance, 72 h; at 2 µM; active compounds read high.
The target in test [5] is Calcium-dependent protein kinase 1 (Plasmodium falciparum (isolate 3D7)) (UniProt P62344). The test is described as follows: PfCDPK1 kinase inhibitors, biochemical, TCAMS library (AID 1159585; cut-off not given, nearly all actives have IC50 up to about 0.98 µM;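 note: inhibitors leave more ATP so luminescence rises with inhibition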). The following applies: recombinant PfCDPK1, Kinase-Glo ATP depletion luminescence. On the technique in general: Kinase-Glo measures the ATP left after a reaction by luminescence.
Test [6] has as its target Plasmodium falciparum protein kinase 6 (PK6, PF3D7_1337100) (UniProt Q8IDW1). The test is described as follows: PfPK6 kinase inhibitors, biochemical, TCAMS library (AID 1159586). The following applies: recombinant PfPK6, Kinase-Glo ATP depletion luminescence.
The target of test [7] is Protein kinase 7 (PK7), Plasmodium falciparum 3D7 (PF3D7_0213400) (UniProt Q7YTF7). The test is described as follows: inhibition of Plasmodium PK7 catalytic activity – biochemical, TCAMS antimalarial set, Kinase-Glo luminescence (AID 1159587). The following applies: recombinant PfPK7, Kinase-Glo ATP depletion luminescence.
Test [8] has as its target Calcium-dependent protein kinase 4 (Plasmodium falciparum (isolate 3D7)) (UniProt Q8IBS5). Put plainly: PfCDPK4 kinase inhibitors, biochemical, TCAMS library (AID 1159588; cut-off not given, nearly all actives have IC50 up to about 0.91 µM). The following applies: recombinant PfCDPK4, Kinase-Glo ATP depletion luminescence.

A number with no mark means an inactive call. For some of these results: Measured potencies and affinities stand elsewhere. Active and inactive are the calls of the source. Unless noted, the rule behind the calls is not given here.

Calcium-dependent protein kinase 4 (Plasmodium falciparum (isolate 3D7)), sequence (Q8IBS5 whole entry, looked up): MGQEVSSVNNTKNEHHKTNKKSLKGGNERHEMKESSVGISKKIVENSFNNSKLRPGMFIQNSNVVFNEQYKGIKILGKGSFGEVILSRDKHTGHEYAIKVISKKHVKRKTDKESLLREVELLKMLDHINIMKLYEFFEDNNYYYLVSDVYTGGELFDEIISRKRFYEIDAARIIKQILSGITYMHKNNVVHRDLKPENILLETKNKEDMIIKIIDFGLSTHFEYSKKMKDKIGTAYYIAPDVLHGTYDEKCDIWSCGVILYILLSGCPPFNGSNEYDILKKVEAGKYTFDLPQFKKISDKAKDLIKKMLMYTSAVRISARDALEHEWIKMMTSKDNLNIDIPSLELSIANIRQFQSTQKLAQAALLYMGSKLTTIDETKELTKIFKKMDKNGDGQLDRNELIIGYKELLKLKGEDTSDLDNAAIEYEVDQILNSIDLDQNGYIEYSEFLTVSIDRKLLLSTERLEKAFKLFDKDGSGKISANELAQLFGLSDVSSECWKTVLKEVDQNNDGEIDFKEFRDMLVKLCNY
Calcium-dependent protein kinase 1 (Plasmodium falciparum (isolate 3D7)), sequence (P62344 whole entry, looked up): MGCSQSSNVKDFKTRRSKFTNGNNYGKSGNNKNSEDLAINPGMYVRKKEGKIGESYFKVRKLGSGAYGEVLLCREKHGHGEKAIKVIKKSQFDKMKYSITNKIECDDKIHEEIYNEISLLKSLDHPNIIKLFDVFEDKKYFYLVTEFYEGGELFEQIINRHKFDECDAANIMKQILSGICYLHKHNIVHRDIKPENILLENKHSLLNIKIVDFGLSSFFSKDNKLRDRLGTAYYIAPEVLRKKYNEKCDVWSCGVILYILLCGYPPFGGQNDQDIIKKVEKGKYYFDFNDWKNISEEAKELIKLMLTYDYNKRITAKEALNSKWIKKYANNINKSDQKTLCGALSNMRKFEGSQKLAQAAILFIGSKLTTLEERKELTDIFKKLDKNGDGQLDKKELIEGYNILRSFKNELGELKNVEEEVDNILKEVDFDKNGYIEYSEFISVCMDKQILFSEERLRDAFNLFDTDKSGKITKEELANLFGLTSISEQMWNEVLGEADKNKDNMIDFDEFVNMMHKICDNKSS
L-lactate dehydrogenase (Plasmodium falciparum (isolate CDC / Honduras)), sequence (Q27743 whole entry, looked up): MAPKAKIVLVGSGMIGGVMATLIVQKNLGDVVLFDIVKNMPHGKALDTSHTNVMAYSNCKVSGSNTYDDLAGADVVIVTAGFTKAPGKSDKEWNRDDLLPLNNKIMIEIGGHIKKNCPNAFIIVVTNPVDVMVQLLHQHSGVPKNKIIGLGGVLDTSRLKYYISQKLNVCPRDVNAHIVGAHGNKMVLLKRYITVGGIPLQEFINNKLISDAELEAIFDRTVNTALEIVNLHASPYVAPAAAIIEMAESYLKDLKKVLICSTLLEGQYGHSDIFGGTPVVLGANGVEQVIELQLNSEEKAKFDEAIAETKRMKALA
Protein kinase 7 (PK7), Plasmodium falciparum 3D7 (PF3D7_0213400), sequence (Q7YTF7 1-343): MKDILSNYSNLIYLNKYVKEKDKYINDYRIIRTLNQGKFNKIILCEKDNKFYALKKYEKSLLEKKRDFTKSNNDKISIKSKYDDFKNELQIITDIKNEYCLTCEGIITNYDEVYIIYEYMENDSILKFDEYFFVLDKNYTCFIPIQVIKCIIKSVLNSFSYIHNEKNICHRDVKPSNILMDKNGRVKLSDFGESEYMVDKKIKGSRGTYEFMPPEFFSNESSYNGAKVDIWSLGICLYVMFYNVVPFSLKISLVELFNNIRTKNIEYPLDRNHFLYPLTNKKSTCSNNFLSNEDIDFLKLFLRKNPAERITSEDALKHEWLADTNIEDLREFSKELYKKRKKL
Plasmodium falciparum protein kinase 6 (PK6, PF3D7_1337100), sequence (Q8IDW1 1-305): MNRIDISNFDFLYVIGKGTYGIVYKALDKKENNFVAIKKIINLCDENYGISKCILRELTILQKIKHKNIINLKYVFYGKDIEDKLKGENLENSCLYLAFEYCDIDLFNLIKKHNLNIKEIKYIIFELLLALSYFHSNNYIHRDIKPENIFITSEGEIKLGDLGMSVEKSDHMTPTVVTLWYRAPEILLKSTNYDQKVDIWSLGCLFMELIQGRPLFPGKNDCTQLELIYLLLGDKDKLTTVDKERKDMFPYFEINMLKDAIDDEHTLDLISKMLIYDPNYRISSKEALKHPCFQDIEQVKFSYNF

On to `c1cc(CN2CCN(c3ccncc3)CC2)cc(-c2ccc(-c3nc4ccccc4[nH]3)cc2)c1`, for which the growth inhibition in test [1] and in test [4] was 100% (active) in each case. Moreover, the inhibition (usually the drop in the measured response relative to a control, in per cent) in test [2] was 60% (active); in test [3], -11%. Besides, the outcome in test [5], in test [6], in test [7] and in test [8] was inactive.

In the case of `COc1ccc2nccc([C@@H](O)CN3CCC(NCCNc4cccc(F)c4)CC3)c2c1`, the growth inhibition was 73% (active) in test [1] and 98% (active) in test [4]. For the same compound, the results for the inhibition in test [2] and in test [3] were 11% and 0%, respectively. The outcome in test [5], in test [6], in test [7] and in test [8] was inactive.

Take `Cc1cc(N[C@@H](Cc2ccccc2)C(=O)NCCOc2ccccc2)nc(NCCc2cccs2)n1`: the growth inhibition in test [1] was 32%; in test [4] it was 95% (active). The inhibition in test [2] was 8%; in test [3] it was 0%. Moreover, the result in test [5], in test [6], in test [7] and in test [8] was inactive.

As for `Cc1ccc2c(Cl)c(C(=O)N3CC(C)OC(C)C3)sc2c1` (stereo not given), the results for the growth inhibition in test [1] and in test [4] were 98% (active) and 100% (active), respectively. The inhibition in test [2] was 4%; in test [3], 3%. In addition, the outcome in test [5], in test [6], in test [7] and in test [8] was inactive.

Consider `O=C(Nc1ccc2c(c1)OCO2)c1cc(-c2cccnc2)nc2ccc(Cl)cc12`, for which the values for the growth inhibition in test [1] and in test [4] were 41% and 89% (active), respectively. Moreover, the inhibition in test [2] was 9%; in test [3] it was -3%. The result in test [5], in test [6], in test [7] and in test [8] was inactive.

With `O=C(/C=C/c1ccc(Cl)c(Cl)c1)N1CCN(C(=O)Nc2ccc(C(F)(F)F)cc2)CC1`, the growth inhibition was 101% (active) in test [1] and 98% (active) in test [4]. Besides, the inhibition in test [2] is 47%; in test [3], 4%. The result in test [5], in test [6], in test [7] and in test [8] was inactive.

On to `CC(=O)Nc1nc(C(=O)Nc2cccc(-c3cccc(-c4nc5ccc(F)cc5[nH]4)c3)c2)cs1`, for which the growth inhibition in test [1] is 100% (active); in test [4], 101% (active). The figures for the inhibition in test [2] and in test [3] were 39% and -2%, respectively. Moreover, the result in test [5], in test [6], in test [7] and in test [8] was inactive.

As for `CC(C)n1cc2c(ccc3nc(N)nc(N)c32)n1`, the growth inhibition was -2% in test [1] and 92% (active) in test [4]. The inhibition in test [2] is 65% (active); in test [3] it was 1%. The result in test [5], in test [6], in test [7] and in test [8] was inactive.

Take `CCc1cc(OC)ccc1C1CCN(CCCCNC(=O)c2ccc(NC(=O)c3ccc(Cl)cc3)cc2)CC1`: the growth inhibition was 61% (active) in test [1] and 95% (active) in test [4]. In addition, the inhibition is 23% in test [2] and 6% in test [3]. In addition, the outcome in test [5], in test [6], in test [7] and in test [8] was inactive.

For `Nc1ncc(-c2cccc(OCc3ccccc3)c2)cc1-c1nnc2ccc(Cl)nn12`, the figures for the growth inhibition in test [1] and in test [4] were 7% and 94% (active), respectively. The results for the inhibition in test [2] and in test [3] were -7% and -5%, respectively. For the same compound, the outcome in test [5], in test [6], in test [7] and in test [8] was inactive.

Consider `COc1cccc(C(=O)NCc2cccs2)c1Oc1ccccc1`, for which the growth inhibition in test [1] is 4%; in test [4], 98% (active). Also, the figures for the inhibition in test [2] and in test [3] were -6% and -4%, respectively. Further, the outcome in test [5], in test [6], in test [7] and in test [8] was inactive.

In the case of `CN(CCCNCc1ccc2ccccc2c1)CCCNCc1ccc2ccccc2c1`, the figures for the growth inhibition in test [1] and in test [4] were 79% (active) and 100% (active), respectively. Further, the inhibition in test [2] was 100% (active); in test [3] it was 1%. The outcome in test [5], in test [6], in test [7] and in test [8] was inactive.

`Cc1ccc(NC(=O)NC2CCN(c3ccnc4ccccc34)CC2)cc1`: the growth inhibition in test [1] was 52% (active); in test [4] it was 97% (active). Also, the values for the inhibition in test [2] and in test [3] were 21% and -6%, respectively. The result in test [5], in test [6], in test [7] and in test [8] was inactive.

For the compound `CC(C)(C)c1ccc(NC(=O)c2cccc(CN3CCCN(CC4CCCCC4)CC3)c2)cc1`, the growth inhibition was 47% in test [1] and 93% (active) in test [4]. For the same compound, the inhibition was 97% (active) in test [2] and 1% in test [3]. In addition, the outcome in test [5], in test [6], in test [7] and in test [8] was inactive.

On to `CCOc1cc2ccccc2cc1CNCCCCCCNCc1cc2ccccc2cc1OCC`, for which the growth inhibition in test [1] was 76% (active); in test [4], 101% (active). Besides, the figures for the inhibition in test [2] and in test [3] were 99% (active) and 2%, respectively. Moreover, the result in test [5], in test [6], in test [7] and in test [8] was inactive.

In the case of `CN(C)CCOc1cc(NC(=O)c2ccc(-c3ccc(Cl)cc3Cl)cc2)ccc1-c1ccccc1`, the growth inhibition in test [1] is 26%; in test [4] it was 98% (active). The inhibition was 45% in test [2] and -4% in test [3]. Moreover, the result in test [5], in test [6], in test [7] and in test [8] was inactive.

In the case of `COc1cccc(CNC(=O)[C@@H]2CN(C(=O)c3ccccc3)CCN2)c1`, the growth inhibition is -1% in test [1] and 92% (active) in test [4]. Besides, the inhibition was 4% in test [2] and -2% in test [3]. In addition, the result in test [5], in test [6], in test [7] and in test [8] was inactive.

As for `CC(=O)Nc1nc(C(=O)Nc2ccc(-c3ccc(-c4nc5c(C)cccc5[nH]4)cc3)cc2)cs1`, the growth inhibition in test [1] was 53% (active); in test [4], 101% (active). In addition, the figures for the inhibition in test [2] and in test [3] were 42% and -1%, respectively. In addition, the outcome in test [5], in test [6], in test [7] and in test [8] was inactive.

As to `Cc1cccc2[nH]c(-c3ccc(-c4ccc(NC(=O)c5cncn5C)cc4)s3)nc12`, the growth inhibition in test [1] is 30%; in test [4], 102% (active). Also, the inhibition in test [2] was 49%; in test [3], 4%. In addition, the outcome in test [5], in test [6], in test [7] and in test [8] was inactive.

In the case of `Cc1cc(F)ccc1[C@H]1CNCCN1C(=O)N(C)[C@@H](C)c1cc(C(F)(F)F)cc(C(F)(F)F)c1`, the growth inhibition in test [1] is 99% (active); in test [4] it was 100% (active). For the same compound, the inhibition in test [2] is 20%; in test [3] it was 1%. Also, the outcome in test [5], in test [6], in test [7] and in test [8] was inactive.
